Values joined by “and” are separate entries in the source; they are usually repeats but may differ in a detail not shown here. Identical values can stand only once. Active and inactive are the calls of the source. The calls were made as follows: active = hit-call score of the fitted dose curve at least 0.9, where 1 is the maximum; inactive = score below 0.9.

The nature of the assay: CCTE_Shafer_MEA_dev_per_burst_spike_percent: CCTE's Neural Network Formation Assay for Percent of Spikes in a Burst, Shafer Lab (AID 2284032). As to the method: CCTE_Shafer_MEA_dev assay is conducted using Axion Biosystems 48 well microelectrode array (MEA) plates and Maestro recording system. Each well of the MEA plate contains a grid of 16 microelectrodes embedded in the culture surface. Electrically active cells, such as neurons, can be cultured over the electrodes, and electrical activity in these cells can be recorded extracellularly. The spontaneous firing of neurons is captured from each electrode on a microsecond timescale providing both temporally and spatially precise data. […] The CCTE_Shafer_MEA_dev assay uses primary cultures of rat cortical neurons. Recordings are made on days post-plating 5, 7, 9 and 12. As these cultures mature over time, neural networks develop functional activity and form cohesive networks in which electrical activity can be highly coordinated. CCTE_Shafer_MEA_dev_per_burst_spike_percent is 1 of 19 assay components of the CCTE_Shafer_MEA_dev assay. It measures the percentage of spikes (action potential firings) in a single-electrode burst (temporally-clustered group of spikes) as the total number spikes in bursts divided by the total number of spikes during a recording in a microelectrode array (MEA) using Axion Biosystems Maestro 768 channel amplifier with the AxIS adaptive spike detector. The percent of spikes in bursts is averaged across the actively bursting electrodes to report a well-mean value. To collapse across multiple recordings made on days post-plating 5, 7, 9 and 12, the trapezoidal area-under-the-curve of the component is calculated.Data from the assay component CCTE_Shafer_MEA_dev_per_burst_spike_percent was analyzed into 1 assay endpoint. This assay endpoint, CCTE_Shafer_MEA_dev_per_burst_spike_percent, was analyzed in the negative analysis fitting direction relative to DMSO as the negative control and baseline of activity. Using a type of functional reporter, gain or loss-of-signal activity can be used to understand electrical activity.
On the day prior to culture, each well was coated thoroughly with 150 uL of 0.05% polyethyleneimine (PEI, Sigma Cat P3143) in 50 mM HEPES (Sigma Cat H7523) at a pH of 8. The plate was incubated at 37C for one hour. PEI was rinsed out with 500 uL of sterile water three times. Plates were stored at 4C until the day of culture. This culture was plated at a seeding density of 1.5 x 10^5 cells/well on a 48-well MEA plate, prepared as described above. Cells were administered via a 25 uL media/laminin ([…]; Sigma Cat L2020-1MG) drop directly onto the microelectrode array, as adding the cells with the laminin results in better attachment than pre-coating with laminin. After 2 hours, an additional 475 uL of cortical media was added and the cells returned to the incubator. Exposure starts at day 0 of plating and is continued over twelve days of network development until the experiment is terminated. Cells are fed with fresh medium on DIV 5 and 9, following the recordings on those days. The entire volume of media in the well is exchanged and any vehicle or compound treatment is renewed. Complete details are found in OP-NHEERL/ISTD/SBB/TJS/2015-03-r0 (available on request, email shafer.tim@epa.gov). Measurement of the electrical activity is non-invasive, and recordings can be made from the same plate over multiple different days of the culture. In cortical neurons, this allows for the measurement of extracellular action potentials over the period during which networks form in the MEA plate.
Take `CC#C[C@]1(O)CC[C@H]2[C@@H]3CCC4=CC(=O)CCC4=C3[C@@H](c3ccc(N(C)C)cc3)C[C@@]21C`: the half-maximal activity concentration (AC50) (as a rule, the concentration giving half of the maximal activity seen) was 6.81 µM (active) and 22.9 µM (active).
On to `OCCC(F)(F)C(F)(F)C(F)(F)C(F)(F)C(F)(F)C(F)(F)C(F)(F)C(F)(F)F`, for which the compound was called inactive.
Regarding `OCCC(F)(F)C(F)(F)C(F)(F)C(F)(F)C(F)(F)C(F)(F)F`, the compound was classed as inactive.
Same read-out and setting: for `CN1CCC[C@H]1c1cccnc1` the value was “inactive”; for `C=C(C)C(=O)OCCC(F)(F)C(F)(F)C(F)(F)C(F)(F)C(F)(F)C(F)(F)F`, “inactive”.
As for `CC(O)CO` (stereo not given), the call was inactive.
On to `CC1=C(/C=C/C(C)=C/C=C/C(C)=C/C(=O)O)C(C)(C)CCC1`, for which the AC50 was 19.6 µM (active).
For `c1ccc2c(c1)ccc1ccccc12`, the call was inactive.
Turning to `c1ccc2c(c1)Cc1ccccc1-2`, the compound was called inactive.
As to `c1ccc2cc3c(ccc4ccccc43)cc2c1`, the compound was classed as inactive.
